Reference: the supplement of paper PMC10849652
The full data set covers some 8,800 targets. This sample favours those with a hit. About 0.5% of all pairs of compound and target were hits.

Assays:
Assay in all cases: log2 fold change, soluble protein after heating vs DMSO (PISA); higher = thermal stabilisation; K562 lysate, 10 uM; active = over 0.2 and 3.5 SD of the protein, either way, in both replicates (recomputed)
nilotinib = compound: Cc1cn(-c2cc(NC(=O)c3ccc(C)c(Nc4nccc(-c5cccnc5)n4)c3)cc(C(F)(F)F)c2)cn1 [nilotinib]
In short: (§1)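 Values give the log-two fold change in thermal stability against solvent controls, from duplicates. Crude K562 extract at 1 mg/mL protein, made by dounce homogenisation in PBS pH 7.4 with 1 mM MgCl2, was treated with 10 μM compound for 30 min. After 3 min heating across 48°C-58°C, aliquots were pooled, adjusted to 0.5% NP-40 at 4°C and centrifuged at 21,000xg for 90 min. The supernatant was measured by TMTpro 16plex LC-MS/MS with channel sums equalised.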

[1] = compound: Cc1nc(Nc2n[nH]c3c2CN(C(=O)N[C@H](CN(C)C)c2ccccc2)C3(C)C)c2sccc2n1
In short: as §1

dasatinib = compound: Cc1nc(Nc2ncc(C(=O)Nc3c(C)cccc3Cl)s2)cc(N2CCN(CCO)CC2)n1 [dasatinib]
In short: as §1

[2] = compound: Cc1ncc(-c2ccnc(Nc3ccc(S(C)(=O)=O)cc3)n2)n1C(C)C
In short: as §1

[3] = compound: Cn1cc(-c2ccc3c(c2)CCN3C(=O)Cc2cccc(C(F)(F)F)c2)c2c(N)ncnc21
In short: as §1

quisinostat = compound: Cn1cc(CNCC2CCN(c3ncc(C(=O)NO)cn3)CC2)c2ccccc21 [quisinostat]
In short: as §1

tipifarnib = compound: Cn1cncc1[C@@](N)(c1ccc(Cl)cc1)c1ccc2c(c1)c(-c1cccc(Cl)c1)cc(=O)n2C [tipifarnib]
In short: as §1

[4] = compound: NC(=O)Nc1cc(-c2cccc(F)c2)sc1C(=O)N[C@H]1CCCNC1
In short: as §1

[5] = compound: NC(=O)c1cnc(N[C@@H]2CCCC[C@@H]2N)nc1Nc1cccc(-n2nccn2)c1
In short: as §1

[6] = compound: NC1(c2ccc(-c3nc4ccn5c(=O)[nH]nc5c4cc3-c3ccccc3)cc2)CCC1
In short: as §1

Measured: log2 fold change

RFC3 (UniProt P40938)
Sequence of UniProt P40938 (P40938 whole entry, looked up): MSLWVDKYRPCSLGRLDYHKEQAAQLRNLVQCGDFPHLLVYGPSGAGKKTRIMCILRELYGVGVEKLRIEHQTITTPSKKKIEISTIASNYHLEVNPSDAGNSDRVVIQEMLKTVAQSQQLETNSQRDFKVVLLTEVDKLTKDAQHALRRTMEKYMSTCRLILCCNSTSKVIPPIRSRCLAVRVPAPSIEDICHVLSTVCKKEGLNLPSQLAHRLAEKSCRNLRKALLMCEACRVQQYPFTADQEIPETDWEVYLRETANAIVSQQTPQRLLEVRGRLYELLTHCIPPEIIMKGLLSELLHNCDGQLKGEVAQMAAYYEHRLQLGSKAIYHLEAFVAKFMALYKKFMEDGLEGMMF
inactive: nilotinib 0 | [1] -0.05 | dasatinib -0.036 | [2] 0.034 | [3] 0.021 | quisinostat -0.081 | tipifarnib 0.002 | [4] 0.094 | [5] 0.01 | [6] -0.006

RAB21 (UniProt Q9UL25)
Sequence of UniProt Q9UL25 (Q9UL25 whole entry, looked up): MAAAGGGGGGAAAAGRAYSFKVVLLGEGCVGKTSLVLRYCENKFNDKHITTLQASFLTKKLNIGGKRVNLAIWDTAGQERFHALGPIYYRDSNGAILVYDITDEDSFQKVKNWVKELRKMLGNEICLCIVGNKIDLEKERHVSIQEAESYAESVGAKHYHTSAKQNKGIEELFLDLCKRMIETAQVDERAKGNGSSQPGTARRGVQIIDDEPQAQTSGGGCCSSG
inactive: nilotinib 0.069 | [1] -0.036 | dasatinib 0.043 | [2] -0.017 | [3] -0.022 | quisinostat -0.023 | tipifarnib -0.051 | [4] 0.019 | [5] -0.017 | [6] -0.007

RBBP7 (UniProt Q16576)
Sequence of UniProt Q16576 (Q16576 whole entry, looked up): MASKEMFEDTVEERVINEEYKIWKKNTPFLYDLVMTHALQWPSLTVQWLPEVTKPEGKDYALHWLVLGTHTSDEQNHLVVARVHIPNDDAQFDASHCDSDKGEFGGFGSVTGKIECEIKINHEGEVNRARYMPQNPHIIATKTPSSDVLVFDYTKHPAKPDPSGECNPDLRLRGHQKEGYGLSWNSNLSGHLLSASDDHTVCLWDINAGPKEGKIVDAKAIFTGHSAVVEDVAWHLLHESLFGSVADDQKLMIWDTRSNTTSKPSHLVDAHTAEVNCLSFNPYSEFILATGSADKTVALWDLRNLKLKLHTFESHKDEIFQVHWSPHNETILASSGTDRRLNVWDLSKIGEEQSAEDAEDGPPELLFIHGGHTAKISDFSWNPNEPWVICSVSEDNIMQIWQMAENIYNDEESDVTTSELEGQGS
inactive: nilotinib -0.02 | [1] -0.002 | dasatinib 0.029 | [2] 0.007 | [3] -0.006 | quisinostat -0.041 | tipifarnib 0.014 | [4] 0.04 | [5] -0.003 | [6] 0.039

RAD54L2 (UniProt Q9Y4B4)
Sequence of UniProt Q9Y4B4 (Q9Y4B4 whole entry, looked up): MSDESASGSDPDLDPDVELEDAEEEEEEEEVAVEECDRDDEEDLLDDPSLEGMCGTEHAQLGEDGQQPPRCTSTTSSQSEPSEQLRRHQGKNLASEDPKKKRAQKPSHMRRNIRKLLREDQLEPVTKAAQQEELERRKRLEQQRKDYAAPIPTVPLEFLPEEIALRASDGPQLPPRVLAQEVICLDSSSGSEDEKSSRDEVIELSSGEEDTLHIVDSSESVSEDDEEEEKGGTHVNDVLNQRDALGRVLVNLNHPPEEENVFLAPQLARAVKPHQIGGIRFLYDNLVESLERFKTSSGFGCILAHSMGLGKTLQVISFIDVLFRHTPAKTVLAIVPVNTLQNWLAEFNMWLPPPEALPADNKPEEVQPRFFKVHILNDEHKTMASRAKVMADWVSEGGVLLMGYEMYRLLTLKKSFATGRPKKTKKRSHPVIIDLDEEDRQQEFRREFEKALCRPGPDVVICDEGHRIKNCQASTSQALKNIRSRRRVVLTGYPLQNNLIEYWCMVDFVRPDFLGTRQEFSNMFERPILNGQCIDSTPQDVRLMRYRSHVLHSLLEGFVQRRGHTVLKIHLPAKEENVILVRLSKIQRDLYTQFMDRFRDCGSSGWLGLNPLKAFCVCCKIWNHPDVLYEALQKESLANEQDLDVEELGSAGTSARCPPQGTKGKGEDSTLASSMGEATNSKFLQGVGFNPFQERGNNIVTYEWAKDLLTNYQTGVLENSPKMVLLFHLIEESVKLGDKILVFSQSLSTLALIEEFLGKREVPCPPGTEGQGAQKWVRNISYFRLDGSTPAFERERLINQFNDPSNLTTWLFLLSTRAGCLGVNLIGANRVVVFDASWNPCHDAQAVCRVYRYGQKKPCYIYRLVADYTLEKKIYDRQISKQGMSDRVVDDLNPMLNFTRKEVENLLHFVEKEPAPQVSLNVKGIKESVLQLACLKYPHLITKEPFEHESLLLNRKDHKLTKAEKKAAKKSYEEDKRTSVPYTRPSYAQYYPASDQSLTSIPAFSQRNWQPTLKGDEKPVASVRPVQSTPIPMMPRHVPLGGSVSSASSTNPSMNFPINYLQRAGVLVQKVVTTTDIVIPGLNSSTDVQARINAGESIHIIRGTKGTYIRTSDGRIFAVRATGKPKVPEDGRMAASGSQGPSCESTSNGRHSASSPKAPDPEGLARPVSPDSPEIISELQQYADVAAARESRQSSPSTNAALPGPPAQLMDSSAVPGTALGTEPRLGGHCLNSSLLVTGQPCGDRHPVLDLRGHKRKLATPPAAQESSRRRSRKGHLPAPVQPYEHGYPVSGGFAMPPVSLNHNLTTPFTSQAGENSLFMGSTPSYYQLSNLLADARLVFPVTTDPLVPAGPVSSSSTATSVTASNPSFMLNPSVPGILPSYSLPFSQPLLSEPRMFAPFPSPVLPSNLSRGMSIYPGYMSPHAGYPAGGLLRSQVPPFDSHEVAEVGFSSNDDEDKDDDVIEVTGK
inactive: nilotinib -0.037 | [1] -0.03 | dasatinib -0.053 | [2] -0.047 | [3] -0.15 | quisinostat -0.009 | tipifarnib -0.105 | [4] -0.013 | [5] 0.035 | [6] -0.091

RNF168 (UniProt Q8IYW5)
Sequence of UniProt Q8IYW5 (Q8IYW5 whole entry, looked up): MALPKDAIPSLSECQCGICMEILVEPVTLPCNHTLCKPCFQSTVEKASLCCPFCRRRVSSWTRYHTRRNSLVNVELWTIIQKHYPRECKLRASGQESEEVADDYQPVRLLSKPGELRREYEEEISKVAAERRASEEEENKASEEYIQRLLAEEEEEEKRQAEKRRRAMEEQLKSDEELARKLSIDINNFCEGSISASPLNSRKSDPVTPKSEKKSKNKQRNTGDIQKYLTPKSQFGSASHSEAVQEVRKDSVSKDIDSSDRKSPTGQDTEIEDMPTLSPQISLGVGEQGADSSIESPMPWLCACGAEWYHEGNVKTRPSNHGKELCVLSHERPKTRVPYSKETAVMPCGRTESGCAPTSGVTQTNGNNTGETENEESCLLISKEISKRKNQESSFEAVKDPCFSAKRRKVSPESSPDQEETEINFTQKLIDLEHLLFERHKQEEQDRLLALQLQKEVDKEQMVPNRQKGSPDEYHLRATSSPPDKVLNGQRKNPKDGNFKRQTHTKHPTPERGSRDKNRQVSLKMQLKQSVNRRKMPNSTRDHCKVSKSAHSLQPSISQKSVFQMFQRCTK
inactive: nilotinib 0.144 | [1] 0.085 | dasatinib 0.064 | [2] -0.186 | [3] 0.006 | quisinostat -0.019 | tipifarnib 0.016 | [4] -0.009 | [5] -0.02 | [6] 0.018

REL isoform 2 (UniProt Q04864)
Sequence of UniProt Q04864 (Q04864 whole entry, looked up): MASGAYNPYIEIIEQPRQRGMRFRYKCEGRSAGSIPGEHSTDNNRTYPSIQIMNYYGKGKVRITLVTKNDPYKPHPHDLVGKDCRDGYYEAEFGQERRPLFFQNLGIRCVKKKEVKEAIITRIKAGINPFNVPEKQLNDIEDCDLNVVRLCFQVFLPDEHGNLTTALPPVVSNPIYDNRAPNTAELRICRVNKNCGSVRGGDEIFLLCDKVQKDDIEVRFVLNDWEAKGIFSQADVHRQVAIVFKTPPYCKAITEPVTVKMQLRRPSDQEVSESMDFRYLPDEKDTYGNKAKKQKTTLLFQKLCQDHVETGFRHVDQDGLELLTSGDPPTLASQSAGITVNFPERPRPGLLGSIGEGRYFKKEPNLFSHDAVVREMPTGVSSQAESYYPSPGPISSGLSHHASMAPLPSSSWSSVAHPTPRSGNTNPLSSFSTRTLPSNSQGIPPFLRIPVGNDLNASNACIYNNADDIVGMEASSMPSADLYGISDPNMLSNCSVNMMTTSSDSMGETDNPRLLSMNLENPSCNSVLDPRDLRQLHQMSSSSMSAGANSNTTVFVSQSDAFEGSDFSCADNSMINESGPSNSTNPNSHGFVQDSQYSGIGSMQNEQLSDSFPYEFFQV
inactive: nilotinib 0.009 | [1] -0.032 | dasatinib -0.015 | [2] -0.041 | [3] 0.056 | quisinostat -0.005 | tipifarnib 0.014 | [4] 0.005 | [5] -0.009 | [6] -0.017
